# In all, about 360,000 compounds went through this assay and about 1,400 (0.39%) were called active. No stated cut-off is given here; in the data, active means inhibition above about 5% (passing the limit was not always enough); inactive means the rest. The list comes from a sample in which actives are over-represented; it also holds similar structures and randomly drawn compounds.
# Target: Tyrosine-protein kinase ABL1 (Homo sapiens) + Ras and Rab interactor 1 (Homo sapiens) (UniProt P00519+Q13671)
# Test: disruptors of human Abl and Rin1 association – biochemical, TR-FRET, primary screen (AID 588664)
# Conditions: TR-FRET Rin1/Abl binding, at 7.35 µM, hits give high values
# Chain of Tyrosine-protein kinase ABL1 (Homo sapiens) + Ras and Rab interactor 1 (Homo sapiens) (P00519 whole entry, looked up): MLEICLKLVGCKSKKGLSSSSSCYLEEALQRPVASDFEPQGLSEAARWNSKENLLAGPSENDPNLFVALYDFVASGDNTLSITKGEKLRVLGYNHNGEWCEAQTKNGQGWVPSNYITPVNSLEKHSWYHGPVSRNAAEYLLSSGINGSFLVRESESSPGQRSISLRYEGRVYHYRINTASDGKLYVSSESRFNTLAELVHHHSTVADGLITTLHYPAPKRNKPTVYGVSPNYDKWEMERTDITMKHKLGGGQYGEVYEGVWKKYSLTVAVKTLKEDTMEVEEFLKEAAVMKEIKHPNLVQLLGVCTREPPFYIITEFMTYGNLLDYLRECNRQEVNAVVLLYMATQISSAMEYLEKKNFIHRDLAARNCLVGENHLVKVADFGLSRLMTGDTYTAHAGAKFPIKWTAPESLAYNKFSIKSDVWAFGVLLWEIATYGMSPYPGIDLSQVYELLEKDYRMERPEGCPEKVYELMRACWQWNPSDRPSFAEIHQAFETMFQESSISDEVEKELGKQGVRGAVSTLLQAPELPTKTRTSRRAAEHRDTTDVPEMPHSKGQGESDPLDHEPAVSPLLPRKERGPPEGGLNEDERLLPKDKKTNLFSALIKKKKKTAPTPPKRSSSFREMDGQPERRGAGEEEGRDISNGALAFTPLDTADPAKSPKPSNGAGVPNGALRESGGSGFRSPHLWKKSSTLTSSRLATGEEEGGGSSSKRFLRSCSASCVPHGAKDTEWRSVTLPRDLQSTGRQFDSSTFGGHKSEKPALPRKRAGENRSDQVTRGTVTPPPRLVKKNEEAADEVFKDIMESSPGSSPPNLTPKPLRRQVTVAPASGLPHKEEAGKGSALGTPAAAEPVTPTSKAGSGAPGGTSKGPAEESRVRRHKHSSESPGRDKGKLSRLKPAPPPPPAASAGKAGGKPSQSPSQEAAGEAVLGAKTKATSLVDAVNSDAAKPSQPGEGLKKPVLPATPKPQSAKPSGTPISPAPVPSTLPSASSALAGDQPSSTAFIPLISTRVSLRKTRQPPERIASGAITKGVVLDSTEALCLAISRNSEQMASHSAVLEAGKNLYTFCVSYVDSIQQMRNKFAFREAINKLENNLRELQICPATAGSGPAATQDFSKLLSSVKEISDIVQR
# Chain of Tyrosine-protein kinase ABL1 (Homo sapiens) + Ras and Rab interactor 1 (Homo sapiens) (Q13671 whole entry, looked up): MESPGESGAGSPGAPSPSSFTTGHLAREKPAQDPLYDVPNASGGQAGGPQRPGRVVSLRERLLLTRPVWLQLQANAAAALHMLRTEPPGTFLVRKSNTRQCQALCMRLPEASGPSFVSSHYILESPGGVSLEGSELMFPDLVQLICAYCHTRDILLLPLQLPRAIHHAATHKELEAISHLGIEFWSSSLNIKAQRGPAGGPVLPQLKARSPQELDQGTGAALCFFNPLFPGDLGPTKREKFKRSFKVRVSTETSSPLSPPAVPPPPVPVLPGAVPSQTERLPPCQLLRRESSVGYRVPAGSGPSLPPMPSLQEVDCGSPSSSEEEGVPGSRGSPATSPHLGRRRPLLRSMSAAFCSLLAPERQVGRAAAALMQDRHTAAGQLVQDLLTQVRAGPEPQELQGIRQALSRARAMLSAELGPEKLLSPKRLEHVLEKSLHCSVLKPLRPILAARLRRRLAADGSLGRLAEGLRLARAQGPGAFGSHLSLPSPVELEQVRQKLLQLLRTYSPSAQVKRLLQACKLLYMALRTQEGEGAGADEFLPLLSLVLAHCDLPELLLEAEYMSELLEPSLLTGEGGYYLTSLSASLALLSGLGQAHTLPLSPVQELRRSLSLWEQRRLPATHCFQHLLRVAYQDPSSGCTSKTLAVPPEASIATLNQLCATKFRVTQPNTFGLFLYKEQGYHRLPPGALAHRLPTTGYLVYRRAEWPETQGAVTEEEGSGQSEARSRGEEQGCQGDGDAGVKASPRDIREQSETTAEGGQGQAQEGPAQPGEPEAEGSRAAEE
row,SMILES,inhibition
1,CC(C)Nc1ncnc2c1ncn2[C@H]1CN(Cc2ccncc2)C[C@@H](CO)O1,3.54% (inactive)
2,Cc1c(CC(=O)N2CCN(C(=O)C3COc4ccccc4O3)CC2)c(=O)oc2c(O)c(O)ccc12 (stereo not given),9.84% (active)
3,O=C(c1ccc(-n2cnnn2)cc1)N1CCN(C(c2ccccc2)c2ccccc2)CC1,1.41% (inactive)
4,O=C(COc1ccc(S(=O)(=O)NCc2ccccc2)cc1)N1CCOCC1,-6.66% (inactive)
5,Cc1nn(CC#N)c(=O)n1N(C)c1ncc(C(F)(F)F)cc1Cl,2.69% (inactive)
6,Cc1ccc(C(NC(=O)C2CCN(CCOc3ccc(Cl)cc3Cl)CC2)c2ccccn2)cc1 (stereo not given),9.27% (active)
7,Cc1cc(NC(=O)CSCC(=O)NC(C)c2ccccc2)no1 (stereo not given),9.74% (active)
8,CCCCCN(C(=O)CCC(=O)OCCOc1ccc(OC)cc1)c1c(N)n(CCCC)c(=O)[nH]c1=O,1.88% (inactive)
9,CCc1nnc(NC(=O)CSc2nc3ccccc3c(=O)n2CCCOC)s1,2.09% (inactive)
10,OCC[C@H]1C[C@@H](O)[C@H](O)[C@@]2(OCCc3ccccc32)O1,1.02% (inactive)
11,CN(C)c1ccc(N/C=C/C(=O)C(F)(F)F)cc1,7.5% (active)
12,Cc1ccc(S(=O)(=O)CCC(=O)OCC(=O)N(C)C2CCS(=O)(=O)C2)cc1 (stereo not given),6.74% (inactive)
13,CCOc1ccc(S(=O)(=O)N2CCC(C(=O)OCc3ccc(OC)cc3)CC2)cc1,3.73% (inactive)
14,O=C(Nc1nn(Cc2ccccc2F)cc1Br)c1cccs1,-1.24% (inactive)
15,C=C(Br)Cn1c(CCCC)nc2ccccc21,-1.26% (inactive)
16,O=C(NC(c1ccc(-c2ccccc2)cc1)c1cnccn1)C1CCN(CCOc2ccc(Cl)cc2Cl)CC1 (stereo not given),-3.71% (inactive)
17,CCOC(=O)N1CCC(NC(=O)CCc2ccccc2)CC1,-0.75% (inactive)
18,Cc1ccc(NC(=O)OCCNC(=O)c2ccncc2)cc1,1.62% (inactive)
19,CCOC(=O)N1CCN(C(=O)c2cn(C)c3ccc(S(=O)(=O)N(CC)CC)cc3c2=O)CC1,-0.08% (inactive)
20,COc1ccc2c(c1)c(=O)c(C(=O)c1ccc(Cl)cc1)cn2CC(=O)Nc1ccc(F)cc1,-3.04% (inactive)
21,O=C(COC(=O)c1ccccc1F)Nc1cc(S(=O)(=O)N2CCOCC2)ccc1N1CCCC1,0.95% (inactive)
22,C#CCOCCOCCOCCNc1nc(N2CCN(C(=O)[C@H](CCCCN)n3cc([C@@H](N)C(C)CC)nn3)CC2)nc(N2CCN(C(=O)[C@H](Cc3ccc(O)cc3)n3cc([C@@H](N)C(C)CC)nn3)CC2)n1 (stereo not given in full),5.61% (inactive)

row,SMILES,inhibition
1,Cc1ccccc1CN1C[C@@H]2C[C@@H](c3cn(C)nc3-c3ccccc3)N3CCC[C@@]23C1=O,-1.71% (inactive)
2,CN(Cc1c(F)cccc1Cl)C(=O)CNC(=O)c1ccc2c(c1)OCO2,34.7% (active)
3,CCOC(=O)C1CCN(C(=O)COc2cc(C)c(Br)c(C)c2)CC1,-1.96% (inactive)
4,CCC(C)C(=O)Nc1ccccc1N1CCN(c2ccc(F)cc2)CC1 (stereo not given),1.3% (inactive)
5,CC(=O)c1ccc(NC(=O)c2sc3nc4n(c(=O)c3c2C)CCCCC4)cc1,0.85% (inactive)
6,CCc1ccccc1NC(=S)N(CCN1CCCCCC1)Cc1ccco1,-2.14% (inactive)
7,Nc1ncnc2c1ncn2[C@@H]1O[C@H](CNS(=O)(=O)c2ccc(-c3ccno3)s2)[C@@H](O)[C@H]1O,-1.25% (inactive)
8,Nc1nc2n(n1)C(c1ccco1)CC(c1ccc(Cl)c(Cl)c1)N2 (stereo not given),6.57% (active)
9,COc1ccc(N2C(=O)C3CCCN3C2c2cccs2)cc1 (stereo not given),7.79% (active)
10,COc1cc(C(=O)N/C(=C\c2cn(C)c3ccccc23)C(=O)N2CCOCC2)cc(OC)c1OC,3.65% (inactive)
11,CCOC(=O)N1CCC(c2cc(=O)n(-c3ccccc3)[nH]2)CC1,11.4% (active)
12,Cc1cccc(OCc2nnc(SCc3nc4cc(C(F)(F)F)ccc4c(=O)[nH]3)o2)c1,4.23% (inactive)
13,CN(C(=O)c1cccc(NC(=O)Cc2ccc(NC(=O)C3CCN(C(=O)C4CCCCC4)CC3)cc2)c1)C1CCC1,0.86% (inactive)
14,Cc1ccccc1CN1CCN(CC(=O)NCc2ccccn2)C1=O,-1.59% (inactive)
15,O=C(COc1ccc([N+](=O)[O-])cc1)Nc1cccc(C(=O)Nc2ccccc2C(=O)O)c1,2.02% (inactive)
16,O=C(c1ccc(OC2CCN(C/C=C/c3ccc(F)cc3)CC2)cc1)N1CCCCC1,4.14% (inactive)
17,CCc1cc2c(NC(Cc3ccccc3)C(=O)O)ncnc2s1 (stereo not given),-0.92% (inactive)
18,COc1ccc([N+](=O)[O-])cc1NC(=O)COC(=O)/C=C/c1ccco1,-3.75% (inactive)
19,Oc1ccc2ccc3cccc[n+]3c2c1,-21.5% (inactive)
20,Cc1nn(C)cc1S(=O)(=O)N1CCN(c2ccc(F)cc2)CC1,1.17% (inactive)
21,Cc1nc(CN2CCN(C(=O)CCc3nnc(Cc4c[nH]c5ccccc45)o3)CC2)cs1,-2.84% (inactive)
22,CC1(C(=O)Nc2cccc3c2CCCC3)CCN1C(=O)C1(c2ccccc2)CC1 (stereo not given),1.83% (inactive)

row,SMILES,inhibition
1,CC(C(=O)Nc1ccc(S(=O)(=O)N2CCCC2)cc1)N(C)Cc1ccc(F)cc1 (stereo not given),2.65% (inactive)
2,CCOc1ccc(NC(=O)CC2NCCNC2=O)cc1 (stereo not given),0.97% (inactive)
3,C[C@@H]1CN([C@@H](C)CO)S(=O)(=O)c2ccc(-c3ccc(C(=O)N(C)C)cc3)cc2O[C@@H]1CN(C)Cc1ccccc1C(=O)O,-1.93% (inactive)
4,COc1cccc(COC(=O)C2CCN(S(=O)(=O)c3ccc(Cl)cc3)CC2)c1OC,3.29% (inactive)
5,O=C(NC(c1ccc(Cl)cc1)c1cnccn1)C1CCN(Cc2ccc(Cl)cc2)CC1 (stereo not given),-1.67% (inactive)
6,O=C(CN1CCN(c2ccc(Cl)cc2)CC1)NCc1cccs1,-1.08% (inactive)
7,O=C(NC(=S)Nc1ccc(S(=O)(=O)Nc2ncccn2)cc1)c1cccc(Br)c1,-0.5% (inactive)
8,CCCn1c(N)c(C(=O)CSc2nnc(Cc3cccs3)n2C2CC2)c(=O)[nH]c1=O,2.22% (inactive)
9,COc1cccc(-n2c(SCC(=O)NC3CCS(=O)(=O)C3)nc3ccccc3c2=O)c1 (stereo not given),-0.16% (inactive)
10,O=C(CC1SCCNC1=O)Nc1ccc(Cl)cc1 (stereo not given),11.9% (active)
11,Cc1ccccc1C(=O)N1CCC(C(=O)Nc2ccc(S(=O)(=O)N(C)C(C)C)cc2)CC1,14.6% (active)
12,Cc1ccc(CN2CCN(Cc3ccccc3-c3ccco3)CC2CCO)o1 (stereo not given),-0.29% (inactive)
13,CC(OC(=O)/C=C/c1ccccc1)C(=O)Nc1ccc(C(N)=O)cc1 (stereo not given),1.19% (inactive)
14,CC(OC(=O)c1ccc(NC(=O)CC#N)cc1)C(=O)Nc1ccc(S(=O)(=O)N2CCCC2)cc1 (stereo not given),2.43% (inactive)
15,CCOc1ccc(S(=O)(=O)N2CCCCC2)cc1NC(=O)CN1CCCC1c1cccs1 (stereo not given),8.67% (active)
16,CCOC(=O)N1CCN(C(=O)C2CCCN(c3ncnc4c3sc3cccc(F)c34)C2)CC1 (stereo not given),6.58% (active)
17,Cc1cc(C)c(C(N)=O)c(Cl)n1,-1.52% (inactive)
18,CC(C)CCC(=O)Nc1cc(S(=O)(=O)N2CCOCC2)ccc1N1CCCC1,-1.79% (inactive)
19,Cc1cccc(CN2CCN(C3CN(Cc4ccccc4)S(=O)(=O)C3)CC2)c1 (stereo not given),5.69% (inactive)
20,CCOC(=O)CN(C(=O)COc1nc(-c2ccccc2)cc(C)c1C#N)c1ccc(F)cc1,-3.22% (inactive)
21,O=C(Nc1ccc(OC(F)(F)F)cc1)c1ccc2c(c1)no[n+]2[O-],6.4% (active)
22,Cc1cnc(C)c(N2CCN(C(=O)C3CCC(=O)N(CCc4cccc(F)c4)C3)CC2)n1 (stereo not given),-0.04% (inactive)

row,SMILES,inhibition
1,CCc1ccc(C(=O)NNC(=O)C2CCN(c3ncnc4sc(C)c(C)c34)CC2)cc1,-0.76% (inactive)
2,CN(CC(=O)Nc1ccc(F)cc1)CC(=O)Nc1ccc(Cl)c(S(=O)(=O)N2CCOCC2)c1,5.07% (active)
3,NS(=O)(=O)c1ccc(CCNC(=S)Nc2ccc(S(N)(=O)=O)cc2)cc1,-1.51% (inactive)
4,C/C=C/C(=O)Nc1nnc(C(C)C)s1,-0.75% (inactive)
5,COc1ccccc1C(=O)N1CCNC(=O)C1CC(=O)Nc1ccc(Cl)cc1 (stereo not given),4.11% (inactive)
6,Cc1cc2ccccc2n1CCNC(=O)COc1ccc2ccccc2c1,7.69% (active)
7,CC(=O)c1cccc(NC(=O)C2CCN(C(=O)c3ccccc3Cl)CC2)c1,-0.65% (inactive)
8,COc1ccccc1C(=O)COC(=O)CSCC(=O)Nc1cc(C)on1,-2.09% (inactive)
9,CCN1CCN(c2cc3nc(C)n(Cc4ccccc4)c(=O)c3cc2NC(=O)c2ccccc2F)CC1,-0.45% (inactive)
10,CCOC(=O)c1c(NC(=O)CN2C(=O)NC3(CCC(C)CC3)C2=O)sc(C)c1CC (stereo not given),0.02% (inactive)
11,O=C(NCCc1ccc(C(F)(F)F)cc1)c1ccc2c(c1)OCO2,-1% (inactive)
12,CCOc1ccc(-n2c(SCC(=O)NC3CCS(=O)(=O)C3)nnc2-c2cccnc2)cc1 (stereo not given),5.73% (active)
13,COc1ccc(CNC(=O)c2c[nH]c3c(OC)cc(OC)cc3c2=O)cc1,-2.41% (inactive)
14,CCc1cc2c(NC3CCCC3)ncnc2s1,-2.86% (inactive)
15,CC(C)CNS(=O)(=O)c1ccc(OCC(=O)Nc2ccc3c(c2)OCO3)c(Cl)c1,-2.64% (inactive)
16,Cc1cc(NC(=O)CSCc2ccccc2C)no1,-2.34% (inactive)
17,O=C(C1CCCN(S(=O)(=O)c2ccc([N+](=O)[O-])cc2)C1)N1CCCCC1 (stereo not given),1.73% (inactive)
18,O=c1c2ccccc2ccc2ccc(P(=O)(O)O)cc12,0.55% (inactive)
19,CCCCC(=O)NC(c1ccc(OC)c(OC)c1)c1ccc2cccnc2c1O (stereo not given),-0.15% (inactive)

# Reference: PubChem BioAssay AID588664 (The Scripps Research Institute Molecular Screening Center, 2011)
